# Experimental data from article PMC12670160, “A drug-repurposing screen of FDA- and EMA-approved drugs identifies two NF-κB inhibitors active against eumycetoma” (Journal of Antimicrobial Chemotherapy, 2025).
# Structures can show the parent of a compound that is named as a salt. Where two headings read alike, the source gives them in different places. The whole screen tested about 5,300 compounds, of which about 130 (2.5%) showed an effect of 50% or more. This is one part of a sample in which strong results are shown more often than they occur.
# Test system: M. mycetomatis strain mm55
# Details: primary screen, metabolic activity vs growth control, 96 h, 2 µM, inhibitor
# [1] = Madurella mycetomatis metabolic activity at 2µM (%)
SMILES,% viability [%],% viability [1] [%]
"CC[C@]12CCCN3CCc4c(n(c5ccccc45)[C@@](O)(C(=O)OC)C1)[C@@H]32 [ONC0003425, vincamine]",89.22,–
"OC[C@H]1O[C@H](O[C@H]2O[C@H](CO)[C@@H](O)[C@H](O)[C@H]2O)[C@H](O)[C@@H](O)[C@@H]1O [ONC0003487, trehalose]",42.59,–
"CC(CNC1CCCCC1)OC(=O)c1ccccc1 (stereo not drawn) [ONC0002941, hexylcaine]",55.94,–
"CC12CCC(C(Br)C1=O)C2(C)C (stereo not drawn) [ONC0003727, 3bromocamphor]",127.8,–
"CCCCCCCCCCCCOS(=O)(=O)O [ONC0002181, sodiumdodecylsulfate]",–,96.71
"CNCCc1c[nH]cn1 [ONC0002580, nalphamethylhistaminedihydrochloride]",77.02,–
"Cc1ccc(NC2=CC(=O)c3sc(C)nc3C2=O)cc1 [ONC0003545, ryuvidine]",94.75,–
"COc1ccc(NS(=O)(=O)c2ccc(N=Nc3ccc(O)c(C(=O)O)c3)cc2)nn1 [ONC0003399, salazodine]",47.95,–
"O=C(CCCCCCC(=O)NO)NO [ONC0001756, sbha]",85.39,–
"CC(=O)OCC(=O)[C@@]1(O)[C@@H](C)CC2C3CCC4=CC(=O)C=C[C@]4(C)[C@@]3(F)[C@@H](O)C[C@@]21C (stereo partly drawn) [ONC0004050, betamethasone acetate]",111.9,–
"O=C(c1ccc(Cl)cc1)N(Cc1ccccc1)C1CCCCC1 [ONC0001245, fpszm1]",58.23,–
"Nc1ncnc2c1c(-c1cccc(OCc3ccccc3)c1)cn2C1CC(CN2CCCC2)C1 (stereo in doubt) [ONC0000263, nvpadw742]",57.9,–
"O=C(O)[C@@H](c1ccc(OCc2ccc3ccccc3n2)cc1)C1CCCC1 [ONC0005557, veliflapon]",76.74,–
"NC(=O)[C@H]1CCS[C@@H]2C[C@]3(CCCN3C(=O)Cc3ccc(NC(=O)COc4ccc(Cl)cc4Cl)cc3)C(=O)N12 [ONC0001082, st 2825]",47.43,–
"CC(=O)N[C@H]1[C@H]([C@H](O)[C@H](O)CO)OC(C(=O)O)=C[C@@H]1N=C(N)N [ONC0004525, zanamivir relenza]",62.68,–
"CS(=O)(=O)c1ccc(Oc2cc(F)cc(C#N)c2)c2c1[C@H](O)C(F)(F)C2 [ONC0001118, pt2385]",47.48,–
"C[N+]1(C)CCC(OC(=O)C(c2ccccc2)c2ccccc2)CC1 [ONC0003592, 4damp]",92.53,–

SMILES,% viability [%],% viability [1] [%]
"CC(C)=CCC[C@](C)(O[C@@H]1O[C@H](CO)[C@@H](O)[C@H](O)[C@H]1O)[C@H]1CC[C@]2(C)[C@@H]1[C@H](O)C[C@@H]1[C@@]3(C)CC[C@H](O)C(C)(C)[C@@H]3CC[C@]12C [ONC0002211, ginsenoside ck]",95.28,–
"Cc1cc(O)c2c(c1)C(=O)c1cccc(O)c1C2=O [ONC0005265, chrysophanic acid chrysophanol]",118.5,–
"C1CCC(/N=C(\NC23CC4CC(CC(C4)C2)C3)N2CCOCC2)CC1 [ONC0002564, pnu37883]",92.95,–
"Cc1csc2c(N[C@@H](C)CN3CCN(S(=O)(=O)c4ccc(Cl)c(Cl)c4)CC3)ncnc12 [ONC0001129, lpa2 antagonist 1]",45.06,–
"Nc1nonc1C(=NO)Nc1ccc(F)c(Cl)c1 [ONC0002386, ido5l]",106.2,–
"O=C1OC2(c3cc(I)c(O)c(I)c3Oc3c2cc(I)c(O)c3I)c2c(Cl)c(Cl)c(Cl)c(Cl)c21 [ONC0002798, rose bengal sodium salt]",–,83.07
"NC[C@H]1O[C@H](O[C@H]2[C@H](O[C@@H]3O[C@H](CO)[C@@H](O)[C@H]3O)[C@@H](O)[C@H](N)C[C@@H]2N)[C@H](N)[C@@H](O)[C@@H]1O [ONC0001104, ribostamycin sulfate]",39.68,–
"CO[C@@H](C(=O)N1Cc2n[nH]c(NC(=O)c3ccc(N4CCN(C)CC4)cc3)c2C1)c1ccccc1 [ONC0004749, danusertib pha739358]",112.5,–
"C[C@]12C=CC(=O)C=C1CCC1C2[C@@H](O)C[C@@]2(C)C1CC[C@]2(O)C(=O)COP(=O)(O)O (stereo partly drawn) [ONC0004116, prednisolone sodium phosphate]",116.3,–
"CC(C)c1ccc(C(=O)NC(=N)N)cc1S(C)(=O)=O [ONC0004136, cariporide]",93.97,–
"Cc1cc(O)c(-c2ccc([C@@H](C)CN)cc2)c2c1[nH]c(=O)c1sccc12 [ONC0001173, ots514]",81.93,–
"Cc1cn([C@@H]2C[C@@H](O)[C@H](CO)O2)c(=O)[nH]c1=O [ONC0004416, telbivudine sebivo tyzeka]",98.41,–
"Nc1ncn([C@H]2C[C@H](O)[C@@H](CO)O2)c(=O)n1 [ONC0003115, decitabine]",79.17,–
"CC(C)(O)c1ccn2c(-c3ccc(F)c(-c4ccc(F)cc4C#N)c3)cnc2c1F [ONC0001920, tp003]",78.09,–
"NC[C@H]1O[C@H](O[C@H]2C(O[C@@H]3O[C@H](CO)[C@@H](O)[C@H]3O)[C@@H](O)[C@H](N)C[C@@H]2N)[C@H](N)[C@@H](O)[C@@H]1O (stereo partly drawn) [ONC0002301, ribostamycin sulfate]",111.7,–
"COc1cc2c(NC3CCN(C)CC3)nc(N3CCCN(C)CC3)nc2cc1OCCOCCN(C)C [ONC0002054, unc0321]",65.32,–
